Numbering of substitutions follows the chain as printed.

In article PMC11006913 one finds binding signal data, which are given here for 19 sequences.

Among the targets are PRRX1 (Homo sapiens, UniProt P54821 80-166, F113S); HOXB6 (Homo sapiens, UniProt P17509 132-218, K202E); CRX (Homo sapiens, UniProt O43186 26-111, R41L).
Common to all, as to experiment: PBM; 200 nM protein, PBS
What all share (conditions): dsDNA, one strand shown

The target of assay [1] is T1, PAX4 (Homo sapiens, UniProt O43316 9-242, R200K).
T1 sequence: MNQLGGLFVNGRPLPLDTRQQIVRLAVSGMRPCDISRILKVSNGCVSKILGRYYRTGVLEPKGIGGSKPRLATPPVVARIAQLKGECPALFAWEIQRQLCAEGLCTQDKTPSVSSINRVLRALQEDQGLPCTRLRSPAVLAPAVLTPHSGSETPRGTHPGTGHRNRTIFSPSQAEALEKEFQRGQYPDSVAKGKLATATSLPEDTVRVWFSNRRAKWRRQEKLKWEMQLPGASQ

In assay [2] the target is T2, PAX4 (Homo sapiens, UniProt O43316 9-242).
T2 sequence: T1 sequence with K192R

Assay [3] deals with T3, PAX4 (Homo sapiens, UniProt O43316 9-242, R200Q).
T3 sequence: T1 sequence with K192Q

Assay [4] addresses T4, PAX4 (Homo sapiens, UniProt O43316 9-242, F177V).
T4 sequence: T1 sequence with F169V, K192R

Assay [5] addresses T5, PAX4 (Homo sapiens, UniProt O43316 9-242, F177Y).
T5 sequence: T1 sequence with F169Y, K192R

For assay [6], the target named is T6, PAX4 (Homo sapiens, UniProt O43316 9-242, R227W).
T6 sequence: T1 sequence with K192R, R219W

The target of assay [7] is VAX1 (Homo sapiens, UniProt Q5SQQ9 86-172).
In assay [8] the target is VAX1 (Homo sapiens, UniProt Q5SQQ9 86-172, T142I).
In assay [9] the target is VAX1 (Homo sapiens, UniProt Q5SQQ9 86-172, K157R).
VAX1 (Homo sapiens, UniProt Q5SQQ9 86-172, K157R), sequence (Q5SQQ9 86-172 K157R): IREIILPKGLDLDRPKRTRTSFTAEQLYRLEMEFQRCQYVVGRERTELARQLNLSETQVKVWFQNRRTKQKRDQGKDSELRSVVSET

CRX, sequence (O43186 26-111 R41L): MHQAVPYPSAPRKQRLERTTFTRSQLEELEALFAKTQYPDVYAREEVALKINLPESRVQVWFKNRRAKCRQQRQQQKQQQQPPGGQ
HOXB6, sequence (P17509 132-218 K202E): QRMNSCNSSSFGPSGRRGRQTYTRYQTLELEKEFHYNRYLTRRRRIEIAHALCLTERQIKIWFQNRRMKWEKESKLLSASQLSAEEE
VAX1 (Homo sapiens, UniProt Q5SQQ9 86-172, T142I), sequence (Q5SQQ9 86-172 T142I): as the sequence (Q5SQQ9 86-172 K157R) above, with T57I, R72K counted along it
PRRX1, sequence (P54821 80-166 F113S): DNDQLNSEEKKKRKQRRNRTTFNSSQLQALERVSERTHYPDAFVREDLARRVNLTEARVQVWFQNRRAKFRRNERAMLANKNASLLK
VAX1 (Homo sapiens, UniProt Q5SQQ9 86-172), sequence (Q5SQQ9 86-172): as the sequence (Q5SQQ9 86-172 K157R) above, with R72K counted along it

As to CATGTTAG, the binding signal with PAX4 [1] was 10.7 upbm affinity estimate (log intensity, higher = more binding, comparable within an allelic series); in the assay with PAX4 [2] it was 10.8 upbm affinity estimate (log intensity, higher = more binding, comparable within an allelic series); in the assay with PAX4 [3], 10.7 upbm affinity estimate (log intensity, higher = more binding, comparable within an allelic series); in the assay with PAX4 [4], 10.1 upbm affinity estimate (log intensity, higher = more binding, comparable within an allelic series); in the assay with PAX4 [5], 10.2 upbm affinity estimate (log intensity, higher = more binding, comparable within an allelic series); in the assay with PAX4 [6], 10.3 upbm affinity estimate (log intensity, higher = more binding, comparable within an allelic series).

For the sequence ATTAGCTA, the binding signal with PAX4 [1] is 11.4 upbm affinity estimate (log intensity, higher = more binding, comparable within an allelic series); with PAX4 [2] it was 11.7 upbm affinity estimate (log intensity, higher = more binding, comparable within an allelic series); with PAX4 [3], 11.4 upbm affinity estimate (log intensity, higher = more binding, comparable within an allelic series); with PAX4 [4], 10.2 upbm affinity estimate (log intensity, higher = more binding, comparable within an allelic series); with PAX4 [5], 10.6 upbm affinity estimate (log intensity, higher = more binding, comparable within an allelic series); in the assay with PAX4 [6], 10.6 upbm affinity estimate (log intensity, higher = more binding, comparable within an allelic series).

Consider CGCCCGGC, for which the binding signal is 9.26 upbm affinity estimate (log intensity, higher = more binding, comparable within an allelic series) in the assay with PAX4 [1]; 9.23 upbm affinity estimate (log intensity, higher = more binding, comparable within an allelic series) with PAX4 [2]; 9.1 upbm affinity estimate (log intensity, higher = more binding, comparable within an allelic series) with PAX4 [3]; 8.97 upbm affinity estimate (log intensity, higher = more binding, comparable within an allelic series) in the assay with PAX4 [4]; 9.01 upbm affinity estimate (log intensity, higher = more binding, comparable within an allelic series) with PAX4 [5]; 9.06 upbm affinity estimate (log intensity, higher = more binding, comparable within an allelic series) with PAX4 [6].

Regarding CCGCGAGC, the binding signal in the assay with PAX4 [1] was 9.36 upbm affinity estimate (log intensity, higher = more binding, comparable within an allelic series); with PAX4 [2], 9.36 upbm affinity estimate (log intensity, higher = more binding, comparable within an allelic series); with PAX4 [3] it was 9.27 upbm affinity estimate (log intensity, higher = more binding, comparable within an allelic series); with PAX4 [4], 9.16 upbm affinity estimate (log intensity, higher = more binding, comparable within an allelic series); with PAX4 [5] it was 9.2 upbm affinity estimate (log intensity, higher = more binding, comparable within an allelic series); with PAX4 [6] it was 9.31 upbm affinity estimate (log intensity, higher = more binding, comparable within an allelic series).

Take CGGCCGGC: the binding signal is 9.17 upbm affinity estimate (log intensity, higher = more binding, comparable within an allelic series) with PAX4 [1]; 9.29 upbm affinity estimate (log intensity, higher = more binding, comparable within an allelic series) with PAX4 [2]; 9.07 upbm affinity estimate (log intensity, higher = more binding, comparable within an allelic series) with PAX4 [3]; 9.01 upbm affinity estimate (log intensity, higher = more binding, comparable within an allelic series) in the assay with PAX4 [4]; 9 upbm affinity estimate (log intensity, higher = more binding, comparable within an allelic series) in the assay with PAX4 [5]; 9.07 upbm affinity estimate (log intensity, higher = more binding, comparable within an allelic series) with PAX4 [6].

For the sequence GAAGCTTC, the binding signal in the assay with PAX4 [1] is 9.21 upbm affinity estimate (log intensity, higher = more binding, comparable within an allelic series); with PAX4 [2] it was 9.26 upbm affinity estimate (log intensity, higher = more binding, comparable within an allelic series); with PAX4 [3], 9.45 upbm affinity estimate (log intensity, higher = more binding, comparable within an allelic series); with PAX4 [4], 9.5 upbm affinity estimate (log intensity, higher = more binding, comparable within an allelic series); in the assay with PAX4 [5], 9.42 upbm affinity estimate (log intensity, higher = more binding, comparable within an allelic series); with VAX1 [7], 6.86 upbm affinity estimate (log intensity, higher = more binding, comparable within an allelic series). For the same sequence, the binding signal is 7.04 upbm affinity estimate (log intensity, higher = more binding, comparable within an allelic series) with VAX1 [8]; 9.35 upbm affinity estimate (log intensity, higher = more binding, comparable within an allelic series) in the assay with PAX4 [6]; 6.85 upbm affinity estimate (log intensity, higher = more binding, comparable within an allelic series) with VAX1 [9].

AATTATAC: the binding signal is 11.1 upbm affinity estimate (log intensity, higher = more binding, comparable within an allelic series) with PRRX1 and 9.99 upbm affinity estimate (log intensity, higher = more binding, comparable within an allelic series) in the assay with HOXB6.

As to CCGGGCTC, the binding signal is 9.24 upbm affinity estimate (log intensity, higher = more binding, comparable within an allelic series) in the assay with PAX4 [1]; 9.31 upbm affinity estimate (log intensity, higher = more binding, comparable within an allelic series) with PAX4 [2]; 9.36 upbm affinity estimate (log intensity, higher = more binding, comparable within an allelic series) with PAX4 [3]; 9.17 upbm affinity estimate (log intensity, higher = more binding, comparable within an allelic series) with PAX4 [4]; 9.16 upbm affinity estimate (log intensity, higher = more binding, comparable within an allelic series) with PAX4 [5]; 9.23 upbm affinity estimate (log intensity, higher = more binding, comparable within an allelic series) with PAX4 [6].

Take ATGAATTA: the binding signal is 11.7 upbm affinity estimate (log intensity, higher = more binding, comparable within an allelic series) in the assay with PAX4 [1]; 12.2 upbm affinity estimate (log intensity, higher = more binding, comparable within an allelic series) with PAX4 [2]; 11.8 upbm affinity estimate (log intensity, higher = more binding, comparable within an allelic series) in the assay with PAX4 [3]; 10.7 upbm affinity estimate (log intensity, higher = more binding, comparable within an allelic series) with PAX4 [4]; 11.2 upbm affinity estimate (log intensity, higher = more binding, comparable within an allelic series) in the assay with PAX4 [5]; 11 upbm affinity estimate (log intensity, higher = more binding, comparable within an allelic series) with PAX4 [6].

With GGAAAATA, the binding signal with PAX4 [1] is 10.5 upbm affinity estimate (log intensity, higher = more binding, comparable within an allelic series); with PAX4 [2], 10.7 upbm affinity estimate (log intensity, higher = more binding, comparable within an allelic series); with PAX4 [4], 10.1 upbm affinity estimate (log intensity, higher = more binding, comparable within an allelic series); with PAX4 [5] it was 10.1 upbm affinity estimate (log intensity, higher = more binding, comparable within an allelic series).

With TGTATTAA, the binding signal with PAX4 [1] was 11.7 upbm affinity estimate (log intensity, higher = more binding, comparable within an allelic series); with CRX, 10.9 upbm affinity estimate (log intensity, higher = more binding, comparable within an allelic series).

In the case of AGCGCTGC, the binding signal with PAX4 [1] was 9.36 upbm affinity estimate (log intensity, higher = more binding, comparable within an allelic series); with PAX4 [2], 9.27 upbm affinity estimate (log intensity, higher = more binding, comparable within an allelic series); in the assay with PAX4 [3], 9.34 upbm affinity estimate (log intensity, higher = more binding, comparable within an allelic series); with PAX4 [4] it was 9.36 upbm affinity estimate (log intensity, higher = more binding, comparable within an allelic series); in the assay with PAX4 [5], 9.24 upbm affinity estimate (log intensity, higher = more binding, comparable within an allelic series); in the assay with PAX4 [6] it was 9.35 upbm affinity estimate (log intensity, higher = more binding, comparable within an allelic series).

Take GATATTAA: the binding signal is 11.2 upbm affinity estimate (log intensity, higher = more binding, comparable within an allelic series) with PAX4 [1]; 11.5 upbm affinity estimate (log intensity, higher = more binding, comparable within an allelic series) with PAX4 [2]; 11.2 upbm affinity estimate (log intensity, higher = more binding, comparable within an allelic series) with PAX4 [3]; 10.3 upbm affinity estimate (log intensity, higher = more binding, comparable within an allelic series) with PAX4 [4]; 10.5 upbm affinity estimate (log intensity, higher = more binding, comparable within an allelic series) with PAX4 [5]; 10.6 upbm affinity estimate (log intensity, higher = more binding, comparable within an allelic series) with PAX4 [6].

Regarding TGGGCCCA, the binding signal with PAX4 [1] was 9.53 upbm affinity estimate (log intensity, higher = more binding, comparable within an allelic series); with PAX4 [2], 9.41 upbm affinity estimate (log intensity, higher = more binding, comparable within an allelic series); in the assay with PAX4 [3], 9.57 upbm affinity estimate (log intensity, higher = more binding, comparable within an allelic series); in the assay with PAX4 [4] it was 9.2 upbm affinity estimate (log intensity, higher = more binding, comparable within an allelic series); with PAX4 [5], 9.37 upbm affinity estimate (log intensity, higher = more binding, comparable within an allelic series); with PAX4 [6] it was 9.35 upbm affinity estimate (log intensity, higher = more binding, comparable within an allelic series).

GGAGGCAC: the binding signal in the assay with PAX4 [1] was 9.34 upbm affinity estimate (log intensity, higher = more binding, comparable within an allelic series); with PAX4 [2] it was 9.31 upbm affinity estimate (log intensity, higher = more binding, comparable within an allelic series); with PAX4 [3], 9.57 upbm affinity estimate (log intensity, higher = more binding, comparable within an allelic series); in the assay with PAX4 [4], 9.46 upbm affinity estimate (log intensity, higher = more binding, comparable within an allelic series); in the assay with PAX4 [5], 9.46 upbm affinity estimate (log intensity, higher = more binding, comparable within an allelic series); with PAX4 [6], 9.48 upbm affinity estimate (log intensity, higher = more binding, comparable within an allelic series).

On to ATTACCCG, for which the binding signal in the assay with PAX4 [1] was 10.6 upbm affinity estimate (log intensity, higher = more binding, comparable within an allelic series); in the assay with PAX4 [2], 11 upbm affinity estimate (log intensity, higher = more binding, comparable within an allelic series); with PAX4 [4] it was 9.93 upbm affinity estimate (log intensity, higher = more binding, comparable within an allelic series); with PAX4 [5], 9.92 upbm affinity estimate (log intensity, higher = more binding, comparable within an allelic series); with PAX4 [6], 10.1 upbm affinity estimate (log intensity, higher = more binding, comparable within an allelic series).

For GAGCTCGC, the binding signal with PAX4 [1] is 9.35 upbm affinity estimate (log intensity, higher = more binding, comparable within an allelic series); with PAX4 [2], 9.28 upbm affinity estimate (log intensity, higher = more binding, comparable within an allelic series); with PAX4 [3], 9.32 upbm affinity estimate (log intensity, higher = more binding, comparable within an allelic series); in the assay with PAX4 [4], 9.23 upbm affinity estimate (log intensity, higher = more binding, comparable within an allelic series); with PAX4 [5], 9.12 upbm affinity estimate (log intensity, higher = more binding, comparable within an allelic series); with PAX4 [6], 9.26 upbm affinity estimate (log intensity, higher = more binding, comparable within an allelic series).

CGTATTAA: the binding signal is 11.8 upbm affinity estimate (log intensity, higher = more binding, comparable within an allelic series) in the assay with PAX4 [1]; 12.2 upbm affinity estimate (log intensity, higher = more binding, comparable within an allelic series) with PAX4 [2]; 11.5 upbm affinity estimate (log intensity, higher = more binding, comparable within an allelic series) in the assay with PAX4 [3]; 10.5 upbm affinity estimate (log intensity, higher = more binding, comparable within an allelic series) with PAX4 [4]; 11 upbm affinity estimate (log intensity, higher = more binding, comparable within an allelic series) with PAX4 [5]; 11 upbm affinity estimate (log intensity, higher = more binding, comparable within an allelic series) with PAX4 [6]. The binding signal with CRX was 11.2 upbm affinity estimate (log intensity, higher = more binding, comparable within an allelic series).

Consider AAATTAAG, for which the binding signal with PAX4 [1] is 11.5 upbm affinity estimate (log intensity, higher = more binding, comparable within an allelic series); with PAX4 [2], 12.1 upbm affinity estimate (log intensity, higher = more binding, comparable within an allelic series); with PAX4 [3], 11.8 upbm affinity estimate (log intensity, higher = more binding, comparable within an allelic series); in the assay with PAX4 [4], 10.4 upbm affinity estimate (log intensity, higher = more binding, comparable within an allelic series); with PAX4 [5], 10.8 upbm affinity estimate (log intensity, higher = more binding, comparable within an allelic series); in the assay with PAX4 [6] it was 10.8 upbm affinity estimate (log intensity, higher = more binding, comparable within an allelic series).
